USP2a inh: USP2a (human) protease inhibition | O75604 | USP2 core, Ub-CHOP2 coupled fluorogenic reporter, 485/531 | Potency, µM (top dose mostly 38.3 µM), inactives show at the highest dose activity change, negative = inhibition, actives largely listed as inhibitors | 0.01% of 330,000 active;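 note: potency is the fitted concentration of half-maximal effect; plate controls were DMSO wells for no effect and full inhibition by NEM control for full effect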
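USP2 core (10nM final) preincubated 30min RT with compound in 20mM Tris-HCl pH 8.0, 2mM CaCl2, 2mM beta-mercaptoethanol, 0.05% CHAPS; 25nM Ub-CHOP2 plus 25nM reporter substrate added, fluorescence (Ex485/Em531) read after 60min.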
USP1-UAF1 inh: USP1/UAF1 (human) deubiquitinase inhibition; O94782; recombinant USP1/UAF1, Ub-Rhodamine cleavage fluorescence; Potency, µM (top dose mostly 57.1 µM), inactives show top-dose activity change, negative = inhibition, most hits filed as inhibitors; 0.23% of 390,000 active; note: potency is the fitted concentration of half-maximal effect; % is set by controls: 0 for no effect and ±100 for the full control effect; nearly all actives have a fitted effect of over 60% in size
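High-throughput fluorogenic screen: 1nM USP1/UAF1 complex, Ub-Rho substrate 150nM final, 50mM HEPES pH 7.8 with 0.5mM EDTA, 0.1 mg/ml BSA, 1mM TCEP and 0.01% Tween-20.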
ATXN viability: reduces viability in counter-screen for ATXN expression inhibitors; S2 cells (HEK-293 line with an ATXN2-luciferase reporter) viability, CellTiter-Fluor protease fluorescence, 24 h; Potency, µM (doses to about 56.7 µM), usual class: cytotoxic; 0.49% of 400,000 active; AID 651635; note: potency is the fitted concentration of half-maximal effect; nearly all actives have a fitted effect of over 40% in size
IL1B secr inh: inhibitors of inflammasome signaling (IL-1 beta secretion); THP-1 LPS/ATP IL-1B secretion, AlphaLISA, 16 h; stronger effect = lower value; activity change, % at 57.5 µM; 4.7% of 360,000 active; AID 743279; in the data active = activity change below about -50%; inconclusive = mostly about -30% to -49%; note: % is set by controls: 0 for no effect and ±100 for the full control effect
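Secreted IL-1B measured by AlphaLISA bead assay after 16 h compound exposure of THP-1 cells; compounds (final up to 57.5 uM) added 1 h before LPS (250 ng/mL) and ATP (1.25 mM) stimulation; lower signal means less secretion.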
ATXN2 expr inh: ATXN2 expression inhibition | HEK-293 ATXN2-luciferase reporter, luminescence, 24 h | Potency, µM (doses to about 57 µM), inactives show at the highest dose activity change, negative = inhibition, most hits filed as inhibitors | 0.72% of 360,000 active; note: potency is the fitted concentration of half-maximal effect; % is set by controls: 0 for no effect and ±100 for the full control effect; nearly all actives have a fitted effect of over 55% in size
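qHTS (up to 57 uM final) was run with 24 h compound exposure of reporter cells at 37 °C. Each well was multiplexed: SteadyGlo luminescence measured ATXN2-luciferase expression after a fluorogenic Gly-Phe-AFC viability readout (25 uM final).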
* hit, by the source's call; i = inactive; ? = inconclusive; . = not tested or not shown; [ ] = dose if it differs, or a comment. Compounds with a hit are over-represented: about 4.8% of the library has one in this group of screens. Unless noted, calls come from the whole dose curve; as a rule, active = well fitted curve in the direction sought with a large enough effect; inconclusive = small, poorly fitted or top-dose-only effect, or another doubt; inactive = no such curve, though single readings can be large; an effect the other way counts as inactive or inconclusive.

SMILES	USP2a inh	USP1-UAF1 inh	ATXN viability	IL1B secr inh	ATXN2 expr inh
Cc1ccc([N+](=O)[O-])c(C(=O)Nc2cccnc2Cl)c1	-1%	0%	i	13	.
COc1ccc(OC)c(CNc2ccc([N+](=O)[O-])cc2C)c1	-6%	?	i	-69*	-14%
CCc1ccc(-c2nc(CS(=O)CC(=O)NCCN3CCCCCC3)c(C)o2)cc1 (stereo not drawn)	2%	-22%	i	-56*	-14%
Cc1cccc2c(N)c3c(nc12)CCCC3 (tested in a mixture with another compound)	4%	-21%	?	-21	?
Cc1cc(N2CCN(C)CC2)nc2ccc(NC(=S)NCc3cccs3)cc12	2%	-3%	?	-77*	-4%
CCC(C)Sc1cc(-c2nc3ccccn3c2NC2CCCCC2)ccc1OC (stereo not drawn)	1%	?	32µM*	-91*	?
Cc1cc(C)nc(/N=C(\N)Nc2cccc([N+](=O)[O-])c2)n1	4%	-21%	?	-97*	-9%
O=C(c1cccc(Br)c1)N1CCN(S(=O)(=O)N2CCCCC2)CC1	1%	-3%	i	-17	-2%
CC(C)Cc1ccc(S(=O)(=O)N2CCC(c3ccncc3)CC2)cc1	.	-6%	?	.	16µM*
O=C(OCC(=O)N1CCOCC1)c1cnc(Cl)c(Cl)c1	1%	-14%	i	0	8%
C/C(CC(=O)Nc1cccc(Cl)c1Cl)=N\NC(=O)c1ccccc1Br	0%	-5%	i	-13	-20%
CN(C)c1ccc(Cc2cc3c(O)ccc(O)c3cc(Cc3ccc(N(C)C)cc3)c2=O)cc1	.	?	i	-113*	?
Cc1ccc(S(=O)(=O)N2CCC(C(=O)NCCCN3CCOCC3)CC2)cc1C	1%	-14%	i	14	29%
O=c1cc(-c2ccco2)oc2c1ccc1ccccc12	2%	-5%	i	-22	-9%
CC1(C)CC(N2CCCC2)=CC(=[N+]2CCCC2)C1	0%	-17%	i	-8	-29%
Cc1ccccc1OCc1nc(C#N)c(N2CCCC2)o1	2%	-12%	?	-58*	-14%
COc1ccc(-c2csc(Nc3cc(C)ccn3)n2)cc1OC	3%	-13%	i	-87*	46%
COc1cc(CNC2CCCCC2OC)cc(OC)c1OC (stereo not drawn)	3%	4%	i	8	.
Nc1c(C(=O)NCC2CCCO2)sc2nc3c(c(-c4ccco4)c12)CC/C3=C\c1ccco1 (stereo not drawn)	?	28µM*	i	-4	4%
Cn1nc(C(=O)Oc2cc(=O)n(C)c3ccccc23)c2ccccc2c1=O	1%	-23%	0.22µM*	38	.
COc1ccc(CCNc2nc(-c3sc(C)nc3C)cs2)cc1OC	-14%	-16%	?	-56*	?
C[C@]12c3[nH]c4cc(-c5ccco5)ccc4c3CCN1C(=O)[C@@H](CC(=O)NCCc1ccccn1)C[C@@H]2C(=O)N1CCCCC1	0%	-17%	i	-108*	-23%
Nc1ccc2c(c1)CN1C(=O)c3ccccc3C1=N2	.	.	?	.	13µM*
O=C(NCCc1ccccc1)C(=O)NCCC1CCCCN1S(=O)(=O)c1cccs1 (stereo not drawn)	0%	0%	i	-18	5%
CCCCCCCC/C=C\CCCCCCCC(=O)OC[C@@H](O)[C@H]1OC[C@H](O)[C@H]1O	.	.	i	.	.
SMILES	USP2a inh	USP1-UAF1 inh	ATXN viability	IL1B secr inh	ATXN2 expr inh
CN1CCN(C(=O)CCN2C(=O)c3ccccc3S2(=O)=O)CC1	2%	-12%	i	3	3%
CCn1c(SCC(=O)Nc2cc(C(C)(C)C)nn2-c2ccccc2)nnc1-c1cccs1	1%	1%	i	-83*	-16%[11.3 µM]
Cc1ccccc1NC(=O)N1CCCC(c2nc(-c3ccc(F)cc3)no2)C1 (stereo not drawn)	2%	-8%	i	12	-6%
Cc1cc(C(=O)OCC(=O)c2ccc(Cl)c([N+](=O)[O-])c2)c2cccc(C)c2n1	2%	-13%	i	0	-19%
C[C@]12CCC(=O)C=C1CC[C@@H]1[C@H]2[C@@H](O)C[C@@]2(C)[C@H]1CC[C@]2(O)C(=O)CO	.	.	.	.	-11%
CN1CCN(c2nc(C(N)=O)cc(-c3ccccc3)n2)CC1	0%	-9%	i	-57*	-15%
Cc1cc(C)nc(N(C#N)CN2C(=O)c3ccccc3C2=O)n1	4%	1%	i	-15	-3%
